Source: PubChem
The entries come from a sample that favours hits as a whole.
Shiga toxin inh = inhibitors of Shiga toxin in Vero cells; Vero cells, Shiga toxin protein synthesis inhibition reporter; inhibition, % at 38.7 µM; hit rate 9.2% among 290,000; AID 2315; in the data active = inhibition mostly above about 28%, no sharp cut-off; inactive = mostly below about 43%
FBPA Giardia inh = Giardia lamblia aldolase inhibition; purified Giardia FBPA; Potency, µM (series often up to 59.6 µM), actives largely listed as inhibitors; hit rate 0.71% among 290,000; AID 2451; also: nearly all actives have a fitted effect of over 55% in size
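Giardia FBPA (40 nM reagent) was preincubated 10 min at RT with compound (up to 57.5 uM final), then substrate plus GAPDH/TPI/NAD/arsenate coupling system with diaphorase/resazurin was added; resorufin fluorescence (525/598 nm) was read after 20 min.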
Sm TGR block = S. mansoni TGR enzyme inhibition; Q962Y6; purified TGR, DTNB reduction, TNB absorbance 405 nm; Potency, µM (doses to about 114 µM), hits mostly inhibitors; hit rate 3% among 360,000; AID 485364; also: nearly all actives have a fitted effect of over 60% in size
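TGR 20 nM + NADPH 100 uM (dispensed conc.), cpd preinc 15 min RT; start with NADPH (500 uM addition) then DTNB (15 mM addition). Kinetic TNB absorbance, 405 nm filter. Four-parameter Hill fit across titration.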
LmPK inhibitor = LmPK (Leishmania mexicana) enzyme inhibition; AID 1721; Potency, µM (titrated, usually from 57.5 µM), actives largely listed as inhibitors; purified LmPK, Kinase-Glo ATP luminescence, 1 h; Q27686; hit rate 0.37% among 290,000
Target sequence (Q27686 whole entry, looked up): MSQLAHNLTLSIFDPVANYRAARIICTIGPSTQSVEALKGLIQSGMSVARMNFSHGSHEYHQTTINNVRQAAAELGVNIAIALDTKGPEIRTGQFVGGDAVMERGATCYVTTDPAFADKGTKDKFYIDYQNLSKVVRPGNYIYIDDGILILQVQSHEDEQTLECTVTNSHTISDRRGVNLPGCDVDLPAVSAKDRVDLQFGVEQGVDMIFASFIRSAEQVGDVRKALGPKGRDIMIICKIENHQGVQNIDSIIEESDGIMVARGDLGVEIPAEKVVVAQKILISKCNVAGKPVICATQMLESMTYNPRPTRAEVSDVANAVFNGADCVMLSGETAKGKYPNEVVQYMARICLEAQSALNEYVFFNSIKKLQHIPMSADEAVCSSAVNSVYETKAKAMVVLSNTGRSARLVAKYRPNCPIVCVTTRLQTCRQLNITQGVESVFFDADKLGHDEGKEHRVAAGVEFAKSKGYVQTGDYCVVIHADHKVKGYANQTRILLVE
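qHTS format; LmPK 0.1 nM; substrates PEP 0.5 mM and ADP 0.1 mM. One-hour room-temperature incubation, then coupled luciferase luminescence; 0.5 nM enzyme wells mark activation.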
Tb PYK inh = inhibitors of Trypanosoma brucei pyruvate kinase; TbPYK enzyme, Kinase-Glo Plus ATP luminescence, 45 min; Potency, µM (titrated, usually from 76.8 µM), hits mostly inhibitors; hit rate 0.12% among 410,000; AID 624173; also: nearly all actives have a fitted effect of over 50% in size
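Luminescent Kinase-Glo Plus end-point after 45 min room-temperature reaction of T. brucei pyruvate kinase started with 130 uM ADP (final). Buffer TEA 50 mM pH 7.2 with KCl, MgCl2, BSA, Tween-20; titration-based qHTS with fitted concentration-effect curves.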
CHX counter = affects cycloheximide protein synthesis inhibition readout, counter-screen; cell reporter, cycloheximide protein synthesis inhibition counterscreen; max response, %; hit rate 12% among 300,000; AID 2314; in the data active = max response mostly above about 13%, no sharp cut-off; inactive = mostly below about 14%; also: read at 38.3 µM for the half of the compounds with a filed dose
Numbers stand for hits; – = inactive; ? = inconclusive; · = no result given; + = active, no number; ! = repeats disagree; [ ] = another dose, or the depositor's remark. Unless noted, calls follow the shape of the dose curve; as a rule, active = well fitted curve in the direction sought with a large enough effect; inconclusive = small, poorly fitted or top-dose-only effect, or another doubt; inactive = no such curve, though single readings can be large; an effect the other way counts as inactive or inconclusive.

SMILES	Shiga toxin inh	FBPA Giardia inh	Sm TGR block	LmPK inhibitor	Tb PYK inh	CHX counter
N#CC1(NC(=O)Cn2ncc(Cl)c(Cl)c2=O)CCCCC1	·	·	17.8µM	·	–	·
COc1ccc(CC(=O)NCC(=O)N=Nc2c(O)[nH]c3ccccc23)cc1	–	–	–	–	–	–
Cc1csc(NC(=O)c2cc(C)oc2C)n1	74	–	–	?	–	28
CCOc1c(CNCCSc2nnnn2C)cccc1OC	·	·	–	·	–	·
O=C(c1cc(-c2ccc(Cl)cc2)on1)N(Cc1cccc(F)c1)Cc1ccco1	·	·	–	·	–	·
CCCCCCNCC(=O)N1CCC(Cc2ccccc2)CC1	–	?	–	–	–	–
COc1ccccc1-c1ccc2ncnc(NCc3cnc(C)cn3)c2c1	·	–	·	·	·	·
COc1ccc(OC)c(CCNC(=O)c2sc3nc4n(c(=O)c3c2C)CCC4)c1	–	·	–	–	–	–
COc1cccc(-c2cc(NCc3ccccc3)ncn2)c1	·	–	·	·	·	·
O=C(NC12CC3CC(CC(C3)C1)C2)c1ccc(-c2ccc(Br)cc2)o1	107.8	–	?	–	–	68.3
O=C(OCc1cccnc1)C1=Cc2ccccc2OC1	40	–	–	–	–	–
CCOC(=O)c1sc(Nc2ccc(C)cc2C)nc1C	–	–	–	–	–	18
CCOC(=O)c1ccc(S(=O)(=O)N2CCN(C(C)=O)CC2)cc1	–	–	–	–	–	–
O=C(Nc1ccc(F)cc1F)NC1CCCCCCC1	96	·	–	–	–	37
COc1ccc(Nc2ccnc(Nc3ccc(OC)cc3)n2)cc1	72.0	–	–	–	–	36.5
CC(C)C(=O)Nc1cccc(NC(=S)NC(=O)c2ccc([N+](=O)[O-])cc2)c1	–	·	–	–	–	–
CCCn1c(O)c(C=Nc2ccccc2)sc1=S	44	–	–	–	–	36
Cc1cc(-c2nc(-c3ccncc3)no2)ccc1[N+](=O)[O-]	88.5	–	–	–	–	32.8
Cc1cccc(C(=O)N/N=C/c2ccoc2)c1	78	–	–	–	–	36
CCOC(=O)C1=C(C)S/C(=C\N(C)C)C1=O	–	–	–[11.4 µM]	–	–	–
Cc1ccc2c(Cl)c(C(=O)Nc3ccc4c(c3)OCO4)sc2c1	91	–	–	–	–	19
O=C1c2ccc3c4c(ccc(c24)C(=O)N1CCCCO)C(=O)N(CCCCO)C3=O	72	?	–	–	–	34
Cn1nnnc1SCC(=O)N1N=C(c2ccc(Cl)cc2)CC1c1ccco1 (stereo not drawn)	·	·	·	·	–	·
Cc1ccc(OCCNC(=O)c2ccccc2N)cc1	27	–	–	–	–	13
Brc1cc2c(cc1-c1nc3ccccc3s1)OCO2	64.6	–	–	–	–	32.8
SMILES	Shiga toxin inh	FBPA Giardia inh	Sm TGR block	LmPK inhibitor	Tb PYK inh	CHX counter
CCOc1ccc2[nH]c3ncccc3c(=O)c2c1	40	–	–	–	–	–
O=C(Nc1nc2c(ccc3ccccc32)s1)c1cc([N+](=O)[O-])ccc1N1CCOCC1	73	–	·	–	·	45
COc1ccc(C(=O)/C=C/c2ccc(OCc3ccccc3)cc2)cc1CSCC(=O)O	–	·	–	–	–	–
N#CCCS(=O)(=O)c1ccccc1	·	–	·	·	·	·
O=C([C@@H]1Cc2ccccc2CN1)N1CCN(Cc2ccccc2)CC1	–	–	–	–	–	–
C[C@@H]1CN([C@@H](C)CO)C(=O)CCCn2nncc2CO[C@H]1CN(C)Cc1ccccc1	·	·	·	·	–	·
COc1ccc(Cc2nc3ccc(C(=O)N4CCCC4)cc3o2)cc1OC	36	–	–	–	–	–
Cc1[nH]n(C(N)=S)c(=O)c1N=Nc1ccc(S(=O)(=O)N2CCCCCC2)cc1	–	?	–	–	–	–
O=C(Nc1nc2ccccc2[nH]1)c1ccc(Cl)c([N+](=O)[O-])c1	116	–	–	–	–	37
Cc1ccc(O)c(-c2cc(C(F)(F)F)[nH]n2)c1	–	–	–	–	–	–
COc1ccc(N2C(=O)CSC23C(=O)N(CC(=O)NCc2ccccc2)c2ccccc23)cc1 (stereo not drawn)	·	·	–	·	–	·
Cc1cccc(NC(=O)CSc2cccc3cccnc23)c1C	·	–	–	–	–	–
O=C(Cn1nnc2ccccc21)OCC(=O)c1ccccc1	–	–	–	–	–	–
CC(=C/c1ccccc1)/C=N/NC(=O)CSc1nc(C)cc(C)n1	–	–	–	–	–	–
CCOc1ccc(NC(=O)c2csc3c2CCCC3)cc1	–	–	–	–	–	35.9
CCCCCn1cnc2sc(CC)cc2c1=O	+	–	–	–	–	66.2
O=C(CC(c1ccco1)C1CCCCC1=O)c1ccco1 (stereo not drawn)	–	–	50.1µM	–	–	–
CC(=NCCN1CCOCC1)c1c(O)n(-c2ccccc2C)c(=O)[nH]c1=O	–	–	–	–	–	–
CCCc1nc(-c2cc3ccc(C)cc3[nH]c2=O)no1	59	–	–	–	–	23
O=C(COC(=O)c1cccs1)c1ccc2ccccc2c1	97.7	–	–	–	–	56.2
CSc1nc(Nc2ccc(C)cc2C)cc(-c2ccccc2)n1	·	·	–	·	–	·
COc1ccc(NC(=S)NCCN2CCC(C)CC2)cc1Cl	–	14.1µM	–	–	–	–
COc1ccc(-c2nc3cc([N+](=O)[O-])ccc3o2)cc1	99	–	–	–	–	40
Cc1cc(C(=O)CSc2nc3ccc(Cl)cc3[nH]2)c(C)n1C	–	–	–	–	–	–
Nc1ccc(NC(=O)c2cccs2)cc1	–	–	–	–	–	21
SMILES	Shiga toxin inh	FBPA Giardia inh	Sm TGR block	LmPK inhibitor	Tb PYK inh	CHX counter
NS(=O)(=O)c1ccc(N/N=C/c2ccc(O)cc2O)c([N+](=O)[O-])c1	–	–	–	–	–	–
Cc1ccc(-c2csc(-c3c[nH]c4ccccc34)n2)c(C)c1	78.3	–	–	–	–	35.5
CCCCN1Cc2c(nc3cc(-c4ccco4)[nH]n3c2=O)C1=O	–	–	20µM	–	–	–
O=C(Nc1ccc(F)cc1)c1ccccc1F	114	–	–	–	–	42
O=C(Cn1nnc2ccccc2c1=O)NCCc1ccccc1	25	–	–	–	–	–
c1ccc(-c2nc(-c3ccco3)cs2)nc1	107	–	22µM	–	?	30
CC(=O)Nc1nc2c(F)cccc2s1	·	·	·	·	–	·
